TWEAK Fn14 block – inhibitors of TWEAK-Fn14 signaling, primary screen, luciferase reporter cells, uHTS; TWEAK-stimulated Fn14 reporter cells, luciferase luminescence, 8 h; inhibition, % at 10 µM; 360,000 tested, 2% active; AID 1159606, 2016; in the data active means inhibition above about 50%
KKLEB cytotox – cytotoxicity in KKLEB CF airway cells, primary screen, cytotoxicity control for CF NF-kB inhibitor project, cell-based, uHTS, fluorescence assay plates; activity change (cytotoxicity), % at 5 µM; 360,000 tested, 0.36% active; KKLEB CF airway cells viability, ATPlite luminescence, overnight; active compounds read low; cells stimulated with P. aeruginosa culture filtrate;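 active means corrected activity change at or below -50% at 5 µM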
TROY signal inh – inhibitors of TROY-driven NF-kB signaling, primary screen, Q293 LMP1-TROYcd cells, NF-kB luciferase, uHTS. inhibition, % at 10 µM. 360,000 tested, 0.98% active. Q293 LMP1-TROYcd NF-kB luciferase reporter, 4 h;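 active means compounds whose plate-normalised and pattern-corrected inhibition of the luciferase reporter signal at the single screening dose is 50% or more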
HIF-2a inh – HIF-2a reporter inhibitors, primary screen, luminescence, 786-0 RCC cells. 786-0 RCC cells HIF-2a reporter, luciferase luminescence, overnight. inhibition, % at 18.8 µM. 360,000 tested, 0.72% active. AID 624352, 2012;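 active means inhibition of the luminescence signal of 40% or more relative to plate controls, in a single-dose primary screen at 18.75 µM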
Peg3 promoter – Peg3 promoter-driven luciferase inhibitors, primary screen, cell-based, HeLa, luciferase luminescence. HeLa PEG-Prom luciferase reporter, overnight. inhibition, % at 20 µM. 360,000 tested, 1.7% active;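 active means inhibition of at least 50% at 20 µM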
CF NFkB inh – inhibitors of PAF-induced NF-kB signaling, primary screen, cell-based, GFP fluorescence, uHTS; KKLEB NF-kB-GFP reporter, GFP fluorescence overnight; inhibition, % at 5 µM; 360,000 tested, 0.86% active; AID 588850, 2011;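 active means at least 50% inhibition at 5 µM, scaled per plate between neutral and stimulator controls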;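 further: PAF is a Pseudomonas aeruginosa culture filtrate used as stimulus; plate controls were PAF-stimulated DMSO wells for no effect and unstimulated DMSO wells for full effect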
Starred values were filed as active, the others as inactive; x = not tested or not shown. This is a sample that favours compounds with a hit; in the whole collection about 4% have one here.

SMILES	TWEAK Fn14 block	KKLEB cytotox	TROY signal inh	HIF-2a inh	Peg3 promoter	CF NFkB inh
Cc1nc(C)c(C(=O)Nc2nc3c(C)cccc3s2)o1	70*	3	35	-11	7	-18
CCc1ccc(NC(=O)CSc2nc(CSc3ccc(C)cc3)cc(=O)[nH]2)cc1	-37	13	8	2	-3	7
COc1ccccc1-c1cc(C(=O)Nc2cc(C)n(Cc3ccc(Cl)cc3)n2)no1	-29	-76*	28	-18	12	60*
Cc1ccc(C(=O)Nc2sc(C)c(-c3ccccc3)c2C(N)=O)cc1[N+](=O)[O-]	98*	-14	87*	6	-179	30
CCSc1nc(N)nc2c1ncn2C1OC(CO)C(O)C1O (configuration not stated)	-14	6	2	2	-16	-10
CC(C)CNC(=O)CSc1nnc(-c2ccc(Cl)cc2)n1N	-8	-2	14	17	3	5
Cc1coc2c1C(=O)C(=O)c1c-2ccc2c1CCCC2(C)C	33	-16	37	-45	69*	70*
CC(=O)c1cc(-c2ccccc2)n(CC(=O)N2CCCC2)c1C	-4	2	10	6	2	12
COc1ccc(C(=O)CC(=O)C(=O)Nc2ccc(Cl)cc2)cc1	17	-4	-67	8	6	-2
CC(c1nccs1)N(C)C(=O)CCc1nnc(-c2ccc(-c3ccccc3)cc2)o1 (configuration not stated)	23	-8	-5	10	-72	-5
COc1cc(Br)cc(/C=C/c2ccc3cccc(O)c3n2)c1OC	0	-5	-27	-7	-8	-24
CN(C)c1cccc(C(=O)NNC(=O)CN2C(=O)C3CC=CCC3C2=O)c1 (configuration not stated)	53*	-6	53*	-169	-287	15
Cc1cc(Cl)ccc1OCCCC(=O)OCC(=O)Nc1cccc(S(N)(=O)=O)c1	-30	-4	4	9	-1	-22
COCCn1c(SCC(=O)N2CCC(C)CC2)nc2ccccc2c1=O	-6	-5	-7	-11	6	0
COc1ccc(-c2csc(NC(=O)c3ccccc3NS(=O)(=O)c3ccc(F)c(F)c3)n2)cc1	74*	-51*	69*	35	47	55*
Clc1ccc(-c2nc(-c3ccccn3)no2)cc1Cl	80*	-25	29	-50	5	-16
COc1ccc(CN2C(=O)c3cccnc3C2=O)cc1S(=O)(=O)N1CCCCC1C (configuration not stated)	-13	7	5	7	4	-8
CC(C)Nc1oc(Cc2cccc3ccccc23)nc1C#N	2	-9	6	6	18	0
C=CCN=c1scc(-c2ccc3c(c2)NC(=O)CO3)n1/N=C(\C)c1ccccn1	66*	6	43	-14	0	-34
COc1cc(C2CC(=O)c3c([nH]c(C(=O)OCCOC(C)C)c3C)C2)cc(OC)c1OC (configuration not stated)	61*	-9	41	-6	38	21
CCOc1cccc2cc(C(=O)N3CCOCC3)c(=O)oc12	-17	1	-26	-1	-12	2
COc1ccc(/C=C2\SC(=O)N(CC(=O)Nc3cccnc3)C2=O)cc1OC	-4	3	20	17	8	-16
O=C(/C=C/c1cn(-c2ccccc2)nc1-c1cccnc1)c1ccco1	80*	-6	32	30	43	32
Cc1ccc(OCC(=O)N2CCN(S(=O)(=O)c3ccc4c(c3)OCCO4)CC2)c(C)c1	-8	-12	-14	2	13	31
CCOc1ccccc1NC(=O)C(CC)Sc1nc2ccncc2[nH]1 (configuration not stated)	-11	6	7	10	16	-12
SMILES	TWEAK Fn14 block	KKLEB cytotox	TROY signal inh	HIF-2a inh	Peg3 promoter	CF NFkB inh
COc1ccccc1NS(=O)(=O)c1cccc(NC(=O)Nc2cccc(Cl)c2)c1	81*	-8	51*	13	48	18
C[C@H]1[C@H](C)CC[C@]2(C(=O)O)CC[C@]3(C)C(=CC[C@@H]4[C@@]5(C)CC[C@H](O)C(C)(C)[C@@H]5CC[C@]43C)[C@H]12	-48	-3	13	5	53*	7
CC(C)CC1C(=O)N(Cc2cn(CCC3OCCCO3)nn2)CCS(=O)(=O)N1Cc1ccc(-c2ccc(Cl)c(Cl)c2)cc1 (configuration not stated)	39	-18	35	-32	56*	35
CS(=O)(=O)Nc1ccc([N+](=O)[O-])cc1Oc1ccccc1	-4	-3	1	32	10	69*
CCN(CC)CCNC(=O)c1ccc(NC(=O)c2cccc(S(=O)(=O)N3CCc4ccccc43)c2)cc1	3	-18	-2	11	77*	6
N#Cc1nc(-c2ccc(OCc3ccc(Cl)cc3)cc2)oc1N1CCOCC1	-44	-7	0	-48	56*	-5
COc1ccc(OC)c(C2=NOC(C(=O)N3CCCc4ccccc43)C2)c1 (configuration not stated)	55*	1	39	-46	-145	1
CN1Cc2c(N3CCOCC3)nc3sc(C#N)c(N)c3c2CC1(C)C	-26	-6	-4	19	16	10
O=C1C=CC(c2ccccc2)(c2ccccc2)CC1	-8	-14	-10	2	3	14
CCCCCCCCN1C(=O)[C@H](CC(=O)NCC2CCCCC2)C[C@@]2(C(=O)OCC)CCCC=C12	-2	x	51*	-7	x	x
CC(=O)Nc1ccc(/C=C2\Sc3ccccc3C2=O)cc1	-24	-3	-17	50*	-109	0
Cn1c2ccccc2c(=O)c2cc(C#CC3(O)CCCCC3)ccc21	90*	-72*	88*	11	43	-133
CCN(CC)S(=O)(=O)c1ccc2c(c1)nc(SCC(=O)NC1CC1)n2-c1ccccc1OC	61*	7	x	18	12	8
Cc1cc(C(=O)N2CCC2(C)C(=O)NS(=O)(=O)c2ccc(F)cc2F)nn1C (configuration not stated)	1	-17	-7	9	0	-12
O=C(Nc1ccccc1C(=O)NCCCN1CCOCC1)c1ccc(F)cc1F	4	0	14	11	-10	9
CCOC(=O)C1=C(C)Nc2ccc(C)cc2S1	96*	1	22	-32	-6	2
Oc1ccc(/C=N/Nc2nc(-c3cccnc3)nc3ccccc23)c(O)c1	-17	4	-24	-99	-15	3
COc1ccc(C(=O)NCCCc2nc3ccccc3n2Cc2ccccc2C)cc1OC	0	15	-7	15	8	-26

Bioassay records (PubChem BioAssay)
